Data as given in PubChem BioAssay AID651636 (Sanford-Burnham Center for Chemical Genomics, 2012).
The campaign covered roughly 360,000 compounds. About 3,000 (0.83%) were called active. Cut-off read from the data, not from the text of the source: active = inhibition above about 38%; inactive = the rest. Only a selection was taken, and actives are over-represented in it overall.

Each compound was assayed against G-protein coupled receptor 183 (Homo sapiens) (UniProt P32249) (assay: EBI2 receptor antagonists, beta-arrestin recruitment, primary screen, cell-based, luminescence, 7a,25-OHC stimulation, uHTS (AID 651636;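 note: enzyme fragment complementation signal reports receptor beta-arrestin coupling in cells; 0% = agonist plus DMSO wells and 100% = wells without agonist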)). Settings: 7a,25-OHC stimulated, at 5 µM, hits give high values.
Sequence of G-protein coupled receptor 183 (Homo sapiens) (P32249 whole entry, looked up, the tested form may be a part): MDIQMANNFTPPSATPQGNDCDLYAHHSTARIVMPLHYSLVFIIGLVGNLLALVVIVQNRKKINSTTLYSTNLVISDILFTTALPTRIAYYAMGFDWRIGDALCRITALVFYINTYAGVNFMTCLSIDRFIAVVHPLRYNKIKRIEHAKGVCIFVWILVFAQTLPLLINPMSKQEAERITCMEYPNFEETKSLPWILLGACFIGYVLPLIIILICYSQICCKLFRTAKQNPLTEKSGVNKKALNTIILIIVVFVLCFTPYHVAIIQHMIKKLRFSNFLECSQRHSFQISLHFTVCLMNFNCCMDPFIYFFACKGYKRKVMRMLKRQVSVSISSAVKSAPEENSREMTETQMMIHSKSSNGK

Structure (SMILES) | inhibition
CCCCN1CC(CO)Oc2cccc(F)c2S1(=O)=O (configuration not stated) | -9.52% (inactive)
Cc1cccn2c(=O)c3cc(C(=O)NC4CCCCC4)sc3nc12 | 8.11% (inactive)
COC(=O)N/N=C/c1c[n+]([O-])c2ccccc2[n+]1[O-] | -1.98% (inactive)
CNC(=O)C1CC(=O)N(c2ccc(OCC(=O)Nc3ccccc3C)cc2)C1 (configuration not stated) | 2.34% (inactive)
CCS(=O)(=O)N1CCN(C(=O)c2cccs2)CC1 | -10.3% (inactive)
Cc1cccn2c(=O)nc(SCC(=O)NCc3ccccc3Cl)nc12 | -6.29% (inactive)
Cc1ccc(SCC(=O)N2CCN(c3ccc(F)cc3)CC2)cc1 | 62.9% (active)
O=C(NCCc1ccccc1)Oc1ccc(Cl)cc1 | -9.27% (inactive)
CCC(=C/c1sc2ccc3ccccc3c2[n+]1C)/C=C1\Sc2ccc3ccccc3c2N1C | 1.97% (inactive)
Cc1c(C(=O)N2CCN(c3ccc(F)cc3)CC2)oc2c1C(=O)CCC2 | -8.48% (inactive)
CCC1Nc2ncnc(N3CCN(c4ccccc4)CC3)c2N(Cc2ccc(Cl)cc2)C1=O (configuration not stated) | 68.8% (active)
COc1ccc(-c2cc(NC=O)c3ncc(-c4cccc(C(=O)N(C)C)c4)n3c2)c(OC)c1 | 52% (active)
CCOc1ccc(N(CC(=O)OC)S(=O)(=O)c2c(C)noc2C)cc1 | 1.12% (inactive)
COc1cc(S(=O)(=O)N(Cc2cccs2)C2CC2)ccc1-n1cnnn1 | 6.23% (inactive)
Cc1cccc(N2CCN(C(=O)/C=C/c3ccco3)CC2)c1C | 33% (inactive)
COc1ccc(OCC(=O)N2CCN(C(=O)c3cccs3)CC2)cc1 | 49.9% (active)
COc1ccc(-c2nc3c(s2)CCc2onc(-c4ccc(OC)cc4)c2-3)cc1 | -3.33% (inactive)
Cc1ccc(O/C=C2\OC(=O)c3ccccc32)cc1 | 55.5% (active)
NCCCCC(C(=O)O)N(C(=O)OCc1ccccc1)C(=O)OCc1ccccc1 (configuration not stated) | -5.81% (inactive)
COc1ccccc1NC(=O)CSc1nnc(Cc2cccn2C)n1-c1ccc(F)cc1 | 9.51% (inactive)
COc1ccc(C(C#N)=C2C=CC(=NO)c3ccccc32)cc1 | 17.2% (inactive)
CO/N=C(/CS(=O)(=O)c1ccc(Br)cc1)c1ccc(OC)cc1 | 2.11% (inactive)

Structure (SMILES) | inhibition
COc1ccc(C(=O)CC(=O)c2ccc(C)cc2)c(O)c1 | -3.66% (inactive)
CC[n+]1c(C)n(-c2ccccc2)c2ccc(NC(C)=O)cc21 | 3.98% (inactive)
CN(CC(=O)Nc1ccc(Cl)cc1)C(=O)CNC(=O)c1ccc2ccccc2c1 | 2.02% (inactive)
Cn1c(N)c(C(=O)COC(=O)C23CC4CC(CC(C4)C2)C3)c(=O)n(C)c1=O | -6.77% (inactive)
Cc1ccc(C(=O)NCC(=O)OCC(=O)NC2CCCCCCC2)cc1 | -2.06% (inactive)
CCOC(=O)N1CCN(C(=O)CSc2nc(C)nc3c2c(=O)n(C)c(=O)n3C)CC1 | -7.04% (inactive)
COC(=O)C[C@@H]1C=C[C@@H](NC(=O)c2ccc3c(c2)OCO3)[C@@H](CO)O1 | 0.556% (inactive)
COc1ccccc1CNC(=O)C1Cc2ccccc2C(=O)O1 (configuration not stated) | -4.46% (inactive)
Clc1ccc(-c2cc(C3CCNCC3)[nH]n2)c(Cl)c1 | 0.184% (inactive)
CCC(=O)Nc1ccccc1C(=O)N1CCN(Cc2ccccc2)CC1 | -10.6% (inactive)
CC(NC(=S)NC1CCCCC1)C(c1ccccc1)N1CCOCC1 (configuration not stated) | -1.91% (inactive)
O=C(c1cc(=O)c2ccccc2o1)N1CCN(c2ccccc2)CC1 | 48.1% (active)
O=C(NCc1ccc(Cl)cc1)C1CCN(S(=O)(=O)c2cccs2)CC1 | 53% (active)
O=C(Nc1cc2c3c(c1)CC(=O)N3CCC2)c1ccccc1F | -3.38% (inactive)
CC(=O)NC12CC3CC(C1)CC(C(=O)N1CCN(C(=O)c4ccco4)CC1)(C3)C2 | 1.98% (inactive)
Fc1ccc(Cn2nnnc2C(c2cccs2)N2CCCCCC2)cc1 (configuration not stated) | 6.98% (inactive)
COc1ccc2c(c1)c1nc3n(c(=O)c1n2CC(=O)Nc1ccccc1)CCS3 | 8.84% (inactive)
O=C(c1ccccc1Oc1ccccc1)N1CCN(c2ccc(F)cc2)CC1 | 7.76% (inactive)
CCOC(=O)N1CCN(C(=O)CSc2ccc(Cl)cc2)CC1 | 84.7% (active)
O=S(=O)(c1ccc(Cl)s1)N1CCC2(CC1)OCCO2 | 1.76% (inactive)
Cc1cc(C)cc(NC(=O)COc2coc(CN3CCN(c4ccccc4)CC3)cc2=O)c1 | -4.06% (inactive)
CCN1CCN(c2ccc([N+](=O)[O-])cc2C(=O)c2ccc(Cl)cc2)CC1 | 8.05% (inactive)

Structure (SMILES) | inhibition
COc1ccc(-c2cn(-c3ccc(OC)cc3)c(=S)[nH]2)cc1 | 86.5% (active)
FC(F)(F)c1cccc(-c2nc3ccccc3n2C(c2ccccc2)c2nc3ccccc3[nH]2)c1 (configuration not stated) | 8.62% (inactive)
COc1cccc(NC(=O)Cn2c3ccccc3c3nc4n(c(=O)c32)CCS4)c1 | 62% (active)
COc1ccc(OC)c(C(=O)c2coc3ccc(OC)cc23)c1 | 5.5% (inactive)
COc1cccc(-c2ccc(SCC(=O)N3CCN(c4ccccc4)CC3)nn2)c1 | 11.8% (inactive)
C=C1CCN([C@@H](Cc2ccccc2)C(=O)N2CCOCC2)S(=O)(=O)c2ccccc21 | 5.72% (inactive)
CCCC(c1nnnn1C(C)(C)C)N1CCN(Cc2ccccc2)CC1 (configuration not stated) | 12.5% (inactive)
Cn1nnnc1SCC(=O)N1CCN(C(c2ccccc2)c2ccccc2)CC1 | 36.1% (inactive)
CC(C)Cc1ccc(-c2cc3nc(NCc4cccc(Cl)c4)ccn3n2)cc1 | 47.4% (active)
CC(=O)NCCc1ccc(S(=O)(=O)N(C)C2CCS(=O)(=O)C2)cc1 (configuration not stated) | -2.21% (inactive)
Cc1ccc(NS(=O)(=O)c2ccc3c(c2)NC(=O)CO3)cc1 | -3% (inactive)
COC(=O)C1CCN(C(=O)NC2CC(=O)N(c3ccc4c(c3)OCCO4)C2)CC1 (configuration not stated) | 8.78% (inactive)
Cc1ccc(NC(=O)C2CC(=O)N(c3ccc4c(c3)OCCO4)C2)cc1S(=O)(=O)N1CCCCCC1 (configuration not stated) | 14.6% (inactive)
CC1(Cc2cccc(C#N)c2)C(=O)Nc2ccc(-c3cccc(C(F)(F)F)c3)cc21 (configuration not stated) | 17.2% (inactive)
Cc1ccc(S(=O)(=O)NCCNC(C)c2ccc(Br)cc2)cc1 (configuration not stated) | 43.7% (active)
O=C1C=C(c2cccc(Cl)c2)C[C@@H](c2ccc(F)cc2)C1 | 22.1% (inactive)
Cc1cccc(C)c1-n1nnnc1C(CCc1ccccc1)N1CCN(C/C=C/c2ccccc2)CC1 (configuration not stated) | 39.8% (active)
CN1CCN(C(=O)c2ccc(-c3cc4nc(NCc5cccnc5)n(C)c(=O)c4s3)cc2)CC1 | -2.23% (inactive)
CCn1c(C)c(C)c2cc(C(=O)N3CCN(c4cccc(C)c4C)CC3)ccc21 | 15.1% (inactive)
O=S(=O)(c1cccc(C(F)(F)F)c1)N1CCN(c2cnccn2)CC1 | -1.02% (inactive)
CN(CC(=O)NC1CCN(Cc2ccccc2)CC1)S(=O)(=O)c1ccc(Cl)s1 | 1.99% (inactive)
CC(Oc1ccc(Cl)cc1)C(=O)Nc1ncccn1 (configuration not stated) | -3.28% (inactive)

Structure (SMILES) | inhibition
Cn1c(CC2Sc3ccccc3NC2=O)nnc1SCC(=O)c1ccc(Cl)cc1 (configuration not stated) | 3.76% (inactive)
Cc1nn(C)cc1/C=C1\CCC/C(=C\c2cn(C)nc2C)C1=O | 6.14% (inactive)
Cc1ccc(C(=O)N2CCCc3ccccc32)c(Cl)c1 | 10.8% (inactive)
COc1ccccc1N1CCN(c2nc(C)cc(=O)[nH]2)CC1 | -15.3% (inactive)
CN1CCN(c2cc(=O)n(-c3ccc(Cl)cc3)c(=O)[nH]2)CC1 | -7.79% (inactive)
CCc1ccccc1NC(=S)Nc1cc(OC)c(NC(=O)C(C)C)cc1OC | -4.78% (inactive)
CS(=O)(=O)N1CCc2nc(-c3ccccc3)sc2C1 | 1.2% (inactive)
O=C(Cc1ccccc1Cl)N1CCN(c2ccccn2)CC1 | 7.34% (inactive)
CCC(C)(C)NC(=O)c1cc([N+](=O)[O-])ccc1N1CCCCC1 | 79.2% (active)
CC(C)(C)OC(=O)C[C@@H]1C/C=C\C[C@@H](CC(=O)N[C@@H](CO)Cc2ccccc2)C(=O)N2CCC[C@H]2COC1=O | 1.7% (inactive)
O=C(NCc1ccc(Cl)cc1)C(=O)NCC1CCCN1S(=O)(=O)c1cccs1 (configuration not stated) | -11.1% (inactive)
CCCS(=O)(=O)NC(=O)C1(C)CCCN(C(=O)c2cc(C)on2)C1 (configuration not stated) | -3.5% (inactive)
Cc1c(NC(=O)CN2C(=O)C(=O)N(Cc3ccccc3)C2=O)c(=O)n(-c2ccccc2)n1C | 0.531% (inactive)
CCOc1ccc(C(C)=O)cc1COC(=O)c1cnc(Cl)c(Cl)c1 | 43.3% (active)
c1ccc(C[C@H]2CNCCN2CCC23CC4CC(CC(C4)C2)C3)cc1 | -9.28% (inactive)
Cc1ccccc1N1CCN(C(=O)c2cccnc2)CC1 | -10.5% (inactive)
O=C(COc1ccc(Cl)cc1)N1CCN(c2cccc(C(F)(F)F)c2)CC1 | 84.9% (active)
CCOc1ccc(C(C)=O)cc1COC(=O)CNC(=O)c1cccs1 | 4.34% (inactive)
CN(C)C(=O)c1cccc(-c2cnc3c(NC=O)cc(-c4ccc(F)cc4)cn23)c1 | 8.37% (inactive)
Cn1c(NC(=O)c2ccco2)c(-c2ccccc2Cl)c(=O)c2ccccc21 | 2.45% (inactive)
O=S(=O)(c1ccc(Sc2nnc3ccccn23)nc1)N1CCOCC1 | -9.4% (inactive)
